Measured values as given in PubChem BioAssay (NCI).
This is part of a sample that, as a whole, favours compounds with a hit. Of some 83,000 tested, about 20% had one in any assay.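 Cells were grown in 96-well plates and exposed to the test compound at a single concentration for 48 hours; results are reported as percent growth, with values below 10 considered active.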 Active and inactive are the calls of the source.

How the values were obtained:
Assay in all cases: NCI-60 one-dose screen, 48 h (100 = growth as untreated, 0 = no growth, -100 = all killed)
Details in all cases: 10 µM unless noted
[1] = tested on: EKVX NSCLC
[2] = tested on: SN12C renal
[3] = tested on: UO-31 renal
[4] = tested on: TK-10 renal
[5] = tested on: ACHN renal
[6] = tested on: CAKI-1 renal
[7] = tested on: A498 renal
[8] = tested on: CCRF-CEM leukemia
[9] = tested on: MOLT-4 leukemia

Measured: growth

CCCCN(CCCC)CCCOC(=O)c1ccc(N)cc1
inactive: [1] 94.3% | [2] 82% | [3] 81.2% | [4] 103% | [5] 91.9% | [6] 90.5% | [7] 104% | [8] 96.8% | [9] 93.2%

Cc1scc2c1N(C(=O)CN1CCN(C)CC1)c1ccccc1NC2=O
inactive: [1] 107% | [2] 101% | [3] 85.9% | [4] 105% | [5] 102% | [6] 99.5% | [7] 122% | [8] 108% | [9] 96.5%

N=c1ccn2c(n1)O[C@@H]1[C@@H](O)[C@H](CO)O[C@@H]12
inactive: [1] 98.8% | [2] 54.3% | [3] 15.5% | [4] 67.2% | [5] 11.8% | [6] 55.3% | [7] 99.3% | [8] 31.5% | [9] 28.2%

O=C1OCC/C1=C\OCCCO/C=C1\CCOC1=O
inactive: [1] 101% | [2] 99.3% | [3] 90.7% | [4] 110% | [5] 103% | [6] 106% | [7] 119% | [8] 107% | [9] 111%

NC(N)=NC(N)=NCCCc1ccccc1
inactive: [1] 31.8% [100 µM] | [2] 79.3% [100 µM] | [3] 65.9% [100 µM] | [4] 63.3% [100 µM] | [5] 65.8% [100 µM] | [6] 63.7% [100 µM] | [7] 68.3% [100 µM] | [8] 69.1% [100 µM] | [9] 73.8% [100 µM]

Fc1ccc([C@@H]2CCNC[C@H]2COc2ccc3c(c2)OCO3)cc1
inactive: [1] 77.3% | [2] 58.6% | [3] 40.4% | [4] 58.4% | [5] 67% | [6] 67% | [7] 86.1% | [8] 60.6% | [9] 68.3%

COc1cc([C@@H]2c3cc4c(cc3C(O[C@@H]3O[C@@H]5CO[C@@H](c6cccs6)OC5[C@H](O)[C@H]3O)C3COC(=O)[C@@H]32)OCO4)cc(OC)c1O (stereo partly specified)
inactive: [1] 12.7%
active: [2] -9.91% | [3] -72.2% | [4] -54.7% | [5] -54.3% | [6] -10.3% | [7] -73.2% | [8] -1.14% | [9] 3.06%

COc1ccc(-n2nc3c(c2-c2ccc(OC)c(OC)c2)-c2oncc2CC3)cc1
inactive: [1] 92.6% | [2] 88.4% | [3] 79.1% | [4] 103% | [5] 55.7% | [6] 80.6% | [7] 83.5% | [8] 50.4% | [9] 72.6%

COC1CC2CCC(C)C(O)(O2)C(=O)C(=O)N2CCCCC2C(=O)OC(C(C)CC2CCC(O)C(OC)C2)CC(=O)C(C)C=C(C)C(O)C(OC)C(=O)C(C)CC(C)/C=C/C=C/C=C1C (stereo unspecified)
active: [7] -5.92%
inactive: [1] 30.3% | [2] 48.2% | [3] 21.5% | [4] 49.7% | [5] 40.3% | [6] 49% | [8] 37.9% | [9] 21.4%

CN=C(NC)N/N=C(C)\C=N\NC(=NC)NC
inactive: [1] 101% | [2] 96.4% | [3] 83.7% | [4] 127% | [5] 101% | [6] 89.1% | [7] 96.3% | [8] 106% | [9] 101%

NC(=O)c1ncn([C@@H]2O[C@H](CO)[C@@H](O)[C@H]2O)n1
inactive: [1] 96.9% | [2] 89.3% | [3] 73.5% | [4] 95.5% | [5] 83.1% | [6] 85.4% | [7] 110% | [8] 76.9% | [9] 72.3%

c1cncc(CNc2ccccc2-c2nnc(Nc3ccc4c(c3)OCO4)o2)c1
inactive: [1] 35.3% | [2] 28.8% | [3] 40.7% | [4] 50% | [5] 32.2% | [8] 19% | [9] 18.6%
active: [6] 9.02% | [7] -0.133%

COc1c(C)c2c(c(O)c1C/C=C(\C)CCC(=O)OCCN1CCOCC1)C(=O)OC2
inactive: [1] 46% | [2] 24.1% | [3] 15.4% | [4] 27.1% | [5] 27% | [7] 30% | [8] 18.6% | [9] 24.4%
active: [6] 5.19%

Cn1cc(-c2csc(-c3cn(C)c4ncccc34)n2)c2cccnc21
inactive: [1] 86.6% | [2] 93.1% | [3] 91.9% | [4] 92.2% | [5] 99.7% | [6] 83.3% | [7] 76.1% | [8] 87.3% | [9] 95.7%
